Results from PubChem BioAssay AID453 (PCMD, 2006).
The whole screen tested about 63,000 compounds, of which about 75 (0.1%) were called active. Cut-off read from the data, not from the text of the source: active = inhibition above about 21%; inactive = the rest. This excerpt belongs to a sample that is enriched for actives.

Each compound was assayed against Cathepsin B (Homo sapiens) (UniProt P07858) (assay: human cathepsin B inhibitors, primary screen, biochemical, fluorogenic substrate (AID 453;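 note: 0% = enzyme with no compound and 100% = no enzyme blank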)). Details: purified cathepsin B, fluorescence, stronger effect = higher value,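 tested at 10 µM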.

inhibition, inactive:
O=C(COc1ccc(Cl)cc1)Nc1ccccc1CO -0.12%
Cc1ccc2oc(=O)c3cnn(CC(=O)N4CCN(c5ccccn5)CC4)c3c2c1 3.28%
Cc1noc(/C=C/N(C)C)c1S(=O)(=O)N1CCCC(C(=O)NCc2ccco2)C1 (stereo not drawn) 4.93%
O=C(COC(=O)C12CC3CC(CC(C3)C1)C2)NCc1ccco1 -3.05%
CCOc1cc(C(=O)Nc2ncccn2)cc(OCC)c1OCC -3.7%
O=C(CN(CC1CCCO1)C(=O)CNS(=O)(=O)c1ccccc1)NCc1ccccc1 (stereo not drawn) 6.19%
O=C(O)C1CCCCC1C(=O)Nc1ccc(Cl)cc1 (stereo not drawn) -2.32%
COc1ccc(C2CC(c3ccccc3)Nc3ncnn32)cc1 (stereo not drawn) 7.13%
Cc1ccccc1CSc1nnc(Cn2c(=O)sc3ccccc32)n1C 1.64%
COc1ccc(Cc2nnnn2CC(=O)O)cc1 -2.08%
c1ccc(-n2ncc3c2ncn2c(CSc4nc5ccccc5s4)nnc32)cc1 -2%
CC(C)OC(=O)c1cc(NC(=O)C2C3CCC(O3)C2C(=O)O)cc(C(=O)OC(C)C)c1 (stereo not drawn) 2.7%
Cc1ccc(C(=O)NCC(=O)O)cc1S(=O)(=O)N1CCCCC1 6.73%
COc1ccc(CCNC(=O)C2CCCN(Cc3nc(-c4cccc(Cl)c4)oc3C)C2)cc1OC (stereo not drawn) 3.18%
CCOC(=O)N1CCN(S(=O)(=O)c2cc3c(cc2C)NC(=O)CO3)CC1 1.1%
Cc1nc2c(-c3ccc(F)cc3)c(C)nn2c(C)c1CCC(=O)N1CCN(c2ccccn2)CC1 -0.57%
CCc1nc(Nc2ccc3nccnc3c2)c2oc3ccccc3c2n1 -2.31%
NC(=O)CSc1c[nH]c2ccccc12 0.81%
Cc1onc(-c2ccccc2)c1C(=O)N1CCOCC1 6.53%
O=C(c1cccc(C(=O)N2CCc3ccccc32)n1)N1CCc2ccccc21 3.59%
Cc1ccc(NC(=O)C2CCCN(S(=O)(=O)c3c(C)noc3C)C2)c(C)c1 (stereo not drawn) -0.58%
CCOC(=O)N1CCN(CC(=O)n2c(C)c(C)c3ccccc32)CC1 -1.09%
N#Cc1ccccc1-n1c(N)c(C(=O)N2CCCC2)sc1=S 4.81%
CCOC(=O)[C@H]1CCC[C@@H](NS(=O)(=O)c2ccc(NC(C)=O)cc2)C1 1.14%
CCOCCOC(=O)C1=C(C)N(C)C(=O)NC1c1ccccc1F (stereo not drawn) 1.21%
Cc1nnc(SCC(=O)N(C(C)C)C(C)C)nc1C 3.33%
CC(=O)Nc1nonc1-c1nc2ccccc2n1Cc1ccccn1 -4.81%
O=c1oc2c(CN3CCCCC3)c(O)ccc2c2c1CCCCC2 -33.1%
Cc1ccccc1-c1ccc(Nc2ccc(C(=O)N3CCOCC3)cc2)nn1 6.18%
Cn1nnnc1SCC(=O)N1CCN(C(c2ccccc2)c2ccccc2)CC1 8.32%
O=C1N(Cc2ccc3c(c2)OCO3)c2ccccc2C1(O)c1c[nH]c2ccccc12 (stereo not drawn) -2.6%
CCOc1ccc(NC(=O)CCC(=O)n2nc(C)cc2C)cc1 8.67%
CCCCOC(=O)Nc1nccs1 2.38%
CC(=O)C1=C(O)C(=O)N(c2ccc(S(N)(=O)=O)cc2)C1c1ccccc1F (stereo not drawn) -1.52%
c1ccc(CCC2=NCCn3cccc32)cc1 4.22%
OCc1nc(CO)n(Cc2ccccc2)n1 5.1%
CCOC(=O)CCc1c(C)c(C#N)c2[nH]c3ccccc3n2c1=O 2.21%
O=S(=O)(NCCOc1cccc2cccnc12)c1ccc(F)cc1 -0.09%
CN(Cc1ccccc1)C(=O)CCNC(=O)Cn1cnc2ccccc2c1=O -3.16%
CC1CSc2nnc(CCc3ccccc3)n21 (stereo not drawn) -1.7%
Cc1ccc(-n2c(Cc3cccs3)nnc2SCC(=O)OC(C)C)cc1 11.1%
Cc1cc(NC(=O)Nc2ccccc2)n(-c2ccccc2)n1 0.02%
CCCCC(=O)Nc1ccc(C(=O)NCCCn2ccnc2)cc1 -0.94%
O=C(CCSc1ccccc1)NCCSc1ccccn1 5.87%
Fc1ccc(Br)cc1/C=N/n1cnnc1 3.66%
COc1ccc(CCN2C(=O)c3[nH]nc(-c4ccccc4O)c3C2c2ccc(C)cc2)cc1OC (stereo not drawn) -1.75%

inhibition, active:
Nc1nonc1-c1nc2ccccc2n1Cc1ccc(F)cc1 73.1%
COc1ccc(C)c(Cn2c(-c3nonc3N)nc3ccccc32)c1 45.2%
